Results: PubChem BioAssay (NCATS)
Inconclusive results are not listed. Active and inactive are the calls of the source. Calls come from the whole dose curve; as a rule, active = well fitted inhibition curve with a large enough effect; inconclusive = small, poorly fitted or top-dose-only effect; inactive = flat fitted curve, though single readings scatter.

test system: 7G8; assay: qHTS profiling for inhibitors of Plasmodium falciparum proliferation (AID 504749); note: nearly all actives have a fitted effect of over 60% in size;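 for activity, negative = inhibition: 0% = DMSO vehicle and full inhibition = artemisinin control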; details: P. falciparum in erythrocytes, SYBR Green DNA, 72 h; series mostly up to 28.7 µM; activity, negative = inhibition: at the top concentration
Method in brief: (§1)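 P. falciparum-infected erythrocytes (0.3% parasitemia, 2.5% hematocrit) incubated with compound 72 h at 37 C, 5% CO2. Parasite DNA detected by SYBR Green after lysis, overnight at room temperature; normalised to 0.29 uM artemisinin and DMSO.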
Potency is the fitted concentration of half-maximal effect.

SMILES | activity, negative = inhibition | Potency
CN(C)CCN(Cc1ccccc1)c1ccccn1 | -24.6% (inactive) | 
CN(C)CCCN1c2ccccc2Sc2ccc(Cl)cc21 |  | 10 µM (active)
CCCc1c(OCCCCc2nn[nH]n2)ccc(C(C)=O)c1O |  | 12.6 µM (active)
CCOc1nc2cccc(C(=O)O)c2n1Cc1ccc(-c2ccccc2-c2nn[nH]n2)cc1 |  | 8.91 µM (active)
OCCN1CCN(CCCN2c3ccccc3Sc3ccc(Cl)cc32)CC1 |  | 4.47 µM (active)
CC(CN1c2ccccc2Sc2ccccc21)N(C)C (centres undefined) |  | 8.91 µM (active)
CSc1ccc2c(c1)N(CCC1CCCCN1C)c1ccccc1S2 (centres undefined) |  | 5.62 µM (active)
COCCOC(=O)C1=C(C)NC(C)=C(C(=O)OC/C=C/c2ccccc2)C1c1cccc([N+](=O)[O-])c1 (centres undefined) |  | 7.94 µM (active)
CC(C(O)c1ccc(O)cc1)N1CCC(Cc2ccccc2)CC1 (centres undefined) |  | 8.91 µM (active)
CCOC(CN1CCN(CC(C)C(=O)c2ccccc2)CC1)c1ccccc1 (centres undefined) |  | 11.2 µM (active)
NC(=O)N/N=C/c1ccc([N+](=O)[O-])o1 |  | 10 µM (active)
Nc1ccc(S(=O)(=O)Nc2ccc(Cl)nn2)cc1 | 0.298% [at 12.8 µM] (inactive) | 
CCCCN1CCCC[C@H]1C(=O)Nc1c(C)cccc1C | -7.92% (inactive) | 
C[C@]12C[C@H](O)[C@H]3[C@@H](CCC4=CC(=O)CC[C@@]43C)[C@@H]1CC[C@@H]2C(=O)CO | -10.7% (inactive) | 
CN1CCN(C2Cc3ccccc3Sc3ccc(Cl)cc32)CC1 (centres undefined) |  | 8.91 µM (active)
[Cl][In]([Cl])[Cl] |  | 2 µM (active)
Cc1cc(N)c2ccccc2[n+]1CCCCCCCCCC[n+]1c(C)cc(N)c2ccccc21 |  | 0.0355 µM (active)
Oc1ccc(C(O)CNCCCCCCNCC(O)c2ccc(O)c(O)c2)cc1O (centres undefined) |  | 3.55 µM (active)
O=C1NS(=O)(=O)c2ccccc21 | -12.9% (inactive) | 
CNCCCC1c2ccccc2C=Cc2ccccc21 |  | 5.62 µM (active)
CSc1ccc2c(c1)C(N1CCN(C)CC1)Cc1ccccc1S2 (centres undefined) |  | 10 µM (active)
Cc1ccc2nc(N)[nH]c(=O)c2c1Sc1ccncc1 |  | 5.62 µM (active)
CC(C)(C)C(=O)C(Oc1ccc(Cl)cc1)n1ccnc1 (centres undefined) |  | 7.94 µM (active)
CNC(=O)Oc1ccc2c(c1)[C@]1(C)CCN(C)[C@@H]1N2C |  | 2.24 µM (active)

test system: AA1029; assay: as above; details: P. falciparum in erythrocytes, SYBR Green DNA, 72 h; series mostly up to 28.7 µM; activity, negative = inhibition: at the top concentration
Method in brief: as §1

SMILES | activity, negative = inhibition | Potency
CC[C@@]1(c2ccccc2)NC(=O)N(C)C1=O | 6.32% (inactive) | 
CCCc1c(OCCCCc2nn[nH]n2)ccc(C(C)=O)c1O | -23.5% (inactive) | 
OCCN1CCN(CCCN2c3ccccc3Sc3ccc(Cl)cc32)CC1 |  | 3.55 µM (active)
CSc1ccc2c(c1)N(CCC1CCCCN1C)c1ccccc1S2 (centres undefined) |  | 10 µM (active)
COCCOC(=O)C1=C(C)NC(C)=C(C(=O)OC/C=C/c2ccccc2)C1c1cccc([N+](=O)[O-])c1 (centres undefined) |  | 8.91 µM (active)
Cc1cc(C(C#N)c2ccc(Cl)cc2)c(Cl)cc1NC(=O)c1cc(I)cc(I)c1O (centres undefined) | 0.793% (inactive) | 
O=S(=O)(O)c1cc(I)c(O)c2ncccc12 | 6.19% (inactive) | 
CCCCOC(=O)c1ccc(O)cc1 | 3.31% (inactive) | 
CCCCCCCCCCCCCCCC(=O)NCCO | 5.6% (inactive) | 
Cc1ccc(C(C)C)cc2c(C)ccc1-2 | -11.5% (inactive) | 
CCCCN1CCCC[C@H]1C(=O)Nc1c(C)cccc1C | -25.7% (inactive) | 
OCc1cc(C(O)CNCCCCCCOCCCCc2ccccc2)ccc1O (centres undefined) | -21.4% (inactive) | 
COC(=O)C1=C(C)NC(C)=C(C(=O)OC)C1c1ccccc1[N+](=O)[O-] | -6.55% (inactive) | 
[Cl][In]([Cl])[Cl] | -13.5% (inactive) | 
Cc1c(Cl)cccc1Nc1ccccc1C(=O)O | -2.68% (inactive) | 
Cc1cc(N)c2ccccc2[n+]1CCCCCCCCCC[n+]1c(C)cc(N)c2ccccc21 |  | 0.316 µM (active)
CC1=C(CC(=O)O)c2cc(F)ccc2/C1=C\c1ccc(S(C)=O)cc1 (centres undefined) | -7.58% (inactive) | 
CC(C)(C)NCC(O)COc1ccc(NC(=O)NC2CCCCC2)cc1 (centres undefined) | -12% (inactive) | 
O=C1NS(=O)(=O)c2ccccc21 | 1.57% (inactive) | 
Cc1ccc2nc(N)[nH]c(=O)c2c1Sc1ccncc1 |  | 11.2 µM (active)

test system: AS120; assay: as above; details: P. falciparum in erythrocytes, SYBR Green DNA, 72 h; series mostly up to 28.7 µM; activity, negative = inhibition: at the top concentration
Method in brief: as §1

SMILES | activity, negative = inhibition | Potency
CC[C@@]1(c2ccccc2)NC(=O)N(C)C1=O | 8.47% (inactive) | 
CCCc1c(OCCCCc2nn[nH]n2)ccc(C(C)=O)c1O | -18% (inactive) | 
OCCN1CCN(CCCN2c3ccccc3Sc3ccc(Cl)cc32)CC1 |  | 3.98 µM (active)
CSc1ccc2c(c1)N(CCC1CCCCN1C)c1ccccc1S2 (centres undefined) |  | 11.2 µM (active)
COCCOC(=O)C1=C(C)NC(C)=C(C(=O)OC/C=C/c2ccccc2)C1c1cccc([N+](=O)[O-])c1 (centres undefined) |  | 11.2 µM (active)
CC(C(O)c1ccc(O)cc1)N1CCC(Cc2ccccc2)CC1 (centres undefined) |  | 8.91 µM (active)
Cc1cc(C(C#N)c2ccc(Cl)cc2)c(Cl)cc1NC(=O)c1cc(I)cc(I)c1O (centres undefined) | -8.32% (inactive) | 
O=S(=O)(O)c1cc(I)c(O)c2ncccc12 | -4.6% (inactive) | 
CCCCOC(=O)c1ccc(O)cc1 | 1.85% (inactive) | 
CCOC(CN1CCN(CC(C)C(=O)c2ccccc2)CC1)c1ccccc1 (centres undefined) | -24.8% (inactive) | 
CCCCCCCCCCCCCCCC(=O)NCCO | 9.3% (inactive) | 
Cc1ccc(C(C)C)cc2c(C)ccc1-2 | -10% (inactive) | 
CCCCN1CCCC[C@H]1C(=O)Nc1c(C)cccc1C | -18.1% (inactive) | 
OCc1cc(C(O)CNCCCCCCOCCCCc2ccccc2)ccc1O (centres undefined) | -15.5% (inactive) | 
COC(=O)C1=C(C)NC(C)=C(C(=O)OC)C1c1ccccc1[N+](=O)[O-] | -13.3% (inactive) | 
Cc1c(Cl)cccc1Nc1ccccc1C(=O)O | -1.34% (inactive) | 
Cc1cc(N)c2ccccc2[n+]1CCCCCCCCCC[n+]1c(C)cc(N)c2ccccc21 |  | 7.94 µM (active)
CC1=C(CC(=O)O)c2cc(F)ccc2/C1=C\c1ccc(S(C)=O)cc1 (centres undefined) | -7.48% (inactive) | 
CC(C)(C)NCC(O)COc1ccc(NC(=O)NC2CCCCC2)cc1 (centres undefined) | -4.71% (inactive) | 
O=C1NS(=O)(=O)c2ccccc21 | 2.43% (inactive) | 
NC1CCN(c2cccc(Cl)n2)CC1 | -15.5% (inactive) | 
CNCCCC1c2ccccc2C=Cc2ccccc21 | -29.9% [at 12.8 µM] (inactive) | 
Cc1ccc2nc(N)[nH]c(=O)c2c1Sc1ccncc1 |  | 4.47 µM (active)
CC(C)(C)C(=O)C(Oc1ccc(Cl)cc1)n1ccnc1 (centres undefined) |  | 10 µM (active)
CNC(=O)Oc1ccc2c(c1)[C@]1(C)CCN(C)[C@@H]1N2C |  | 2 µM (active)
